The source of these data is PubChem BioAssay (NCI).

Test systems include DU-145 prostate; K-562 leukemia; MALME-3M melanoma; MDA-MB-231 breast; RXF 393 renal; SF-268 CNS; SF-295 CNS; UACC-257 melanoma; M14 melanoma.
Holding throughout (assay): NCI-60 one-dose screen, 48 h (100 = growth as untreated, 0 = no growth, -100 = all killed)
Holding throughout (conditions): 10 µM unless noted

SMILES strings stand for the structures. Compounds without any hit were thinned out: in the full panel of roughly 83,000, 20% have a hit.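 Step 1: grow cells in 96-well plates. Step 2: add test compound at a single concentration. Step 3: incubate 48 h. Step 4: record percent growth.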 A number with no mark means an inactive call. Activity calls are given as the source filed them. How the source made its calls: active means growth percent below 10; inactive means the rest.

Consider `COc1ccc(-c2csc(NC(=O)CN3CCN(c4cc5c(cc4F)c(=O)c(C(=O)O)cn5C4CC4)CC3)n2)cc1`, for which the growth in the test on DU-145 prostate was 30.2%; in the test with K-562 leukemia, 19%; in the test with MALME-3M melanoma it was 15.4%; in the test on MDA-MB-231 breast, 11.9%; in the test with RXF 393 renal it was 18.7%; in the test with SF-268 CNS it was 29.2%. Also, the growth with SF-295 CNS is -4.67% (active); with UACC-257 melanoma, -13.4% (active); in the test with M14 melanoma, 20.3%.
Take `ClC1=C2NC=NC2n2c(nnc2-c2ccc(Cl)cc2)N1` (configuration not stated): the growth was 112% in the test with DU-145 prostate; 91.1% in the test with K-562 leukemia; 129% in the test with MALME-3M melanoma; 95.6% in the test on MDA-MB-231 breast; 101% in the test with RXF 393 renal; 111% with SF-268 CNS. Moreover, the values for the growth in the test on SF-295 CNS, in the test on UACC-257 melanoma and with M14 melanoma were 97.8%, 101% and 102%, respectively.
Regarding `O=C(CN1CCOCC1)Nc1ccc(Cn2nnc3c2C(=O)c2nnn(Cc4ccc(NC(=O)CN5CCOCC5)cc4)c2C3=O)cc1`, the growth is -76.7% (active) in the test on DU-145 prostate; 0.148% (active) with K-562 leukemia; -81.6% (active) with MALME-3M melanoma; -9.32% (active) with MDA-MB-231 breast; -18.7% (active) in the test with RXF 393 renal; -5.75% (active) in the test with SF-268 CNS. Also, the growth in the test with SF-295 CNS is -44.9% (active); in the test with UACC-257 melanoma it was -95.2% (active); in the test with M14 melanoma it was -90.4% (active).
